Measured values as given in article PMC7862700, “An all-to-all approach to the identification of sequence-specific readers for epigenetic DNA modifications on cytosine”.

Legend:
Experiment in all cases: DAPPL (digital affinity profiling via proximity ligation, sequencing); 10 mM Tris-HCl pH 7.5, 50 mM NaCl, 1 mM DTT, 4% glycerol, room temperature, 30 min; GST-TFs on glutathione beads, 16-mer random dsDNA library, 0.1% formaldehyde crosslink after washing; high values mean tight binding
Conditions in all cases: protein: recombinant; tags: N-terminal GST; dsDNA, one strand shown
ERF = biological target: T1, ERF (Homo sapiens, UniProt P50548 1-548)
T1 sequence: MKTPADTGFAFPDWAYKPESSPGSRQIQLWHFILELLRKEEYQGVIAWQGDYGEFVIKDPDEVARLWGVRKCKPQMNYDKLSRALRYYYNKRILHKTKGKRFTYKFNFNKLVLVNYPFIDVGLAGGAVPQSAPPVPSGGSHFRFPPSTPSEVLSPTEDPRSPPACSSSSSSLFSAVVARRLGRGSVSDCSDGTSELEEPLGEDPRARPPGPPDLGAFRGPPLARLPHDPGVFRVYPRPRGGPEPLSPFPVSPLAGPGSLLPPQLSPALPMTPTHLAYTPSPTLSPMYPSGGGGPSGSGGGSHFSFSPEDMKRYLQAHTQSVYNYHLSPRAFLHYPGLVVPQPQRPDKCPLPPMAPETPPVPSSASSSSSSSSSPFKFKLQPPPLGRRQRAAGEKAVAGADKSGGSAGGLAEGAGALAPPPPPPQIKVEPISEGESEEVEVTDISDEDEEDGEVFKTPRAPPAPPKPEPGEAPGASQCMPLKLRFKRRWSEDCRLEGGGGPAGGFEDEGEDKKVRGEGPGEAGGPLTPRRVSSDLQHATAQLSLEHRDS
Summary of the method: (§1)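 After expression in yeast as GST fusions, human transcription factors were bound to glutathione beads, DNA-barcoded and mixed with a tag-only sample. The pools were incubated with 200 nmole of a 16-mer random double-stranded DNA library in Tris/NaCl/DTT/glycerol buffer (30 min, room temperature), washed and crosslinked with 0.1% formaldehyde. Proximity ligation with BsaI/T4 ligase ran for 1 h at 37 °C, before PCR amplification and sequencing on an Illumina NextSeq500. Binding signal is a hexamer's read frequency for a factor divided by its frequency for the tag-only sample.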

ETV3L = biological target: T2, ETV3L (Homo sapiens, UniProt Q6ZN32 1-361)
T2 sequence: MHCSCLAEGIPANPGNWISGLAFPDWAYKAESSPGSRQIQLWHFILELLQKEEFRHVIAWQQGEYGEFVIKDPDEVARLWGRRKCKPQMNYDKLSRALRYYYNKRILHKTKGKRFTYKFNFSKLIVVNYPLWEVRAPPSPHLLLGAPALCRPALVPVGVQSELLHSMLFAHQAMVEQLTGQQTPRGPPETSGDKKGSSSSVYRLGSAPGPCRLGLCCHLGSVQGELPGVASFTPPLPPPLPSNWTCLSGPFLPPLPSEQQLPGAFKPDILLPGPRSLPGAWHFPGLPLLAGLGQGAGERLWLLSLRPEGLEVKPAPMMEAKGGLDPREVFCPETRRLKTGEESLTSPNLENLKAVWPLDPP
Summary of the method: as §1

ETS2 = biological target: T3, ETS2 (Homo sapiens, UniProt P15036 1-469)
T3 sequence: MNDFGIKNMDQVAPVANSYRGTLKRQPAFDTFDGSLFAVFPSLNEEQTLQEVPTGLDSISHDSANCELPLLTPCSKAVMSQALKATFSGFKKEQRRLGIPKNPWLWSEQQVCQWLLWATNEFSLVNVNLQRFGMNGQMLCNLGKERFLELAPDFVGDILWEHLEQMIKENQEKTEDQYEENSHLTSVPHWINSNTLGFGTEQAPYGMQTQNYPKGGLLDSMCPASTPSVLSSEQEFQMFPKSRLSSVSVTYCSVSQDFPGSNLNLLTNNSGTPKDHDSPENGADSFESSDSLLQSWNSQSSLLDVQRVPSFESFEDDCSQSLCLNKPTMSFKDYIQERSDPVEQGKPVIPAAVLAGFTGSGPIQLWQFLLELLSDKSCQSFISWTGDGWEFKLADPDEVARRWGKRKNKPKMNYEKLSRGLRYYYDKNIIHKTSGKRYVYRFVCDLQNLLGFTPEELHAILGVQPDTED
Summary of the method: as §1

SPDEF = biological target: T4, SPDEF (Homo sapiens, UniProt O95238 1-335)
T4 sequence: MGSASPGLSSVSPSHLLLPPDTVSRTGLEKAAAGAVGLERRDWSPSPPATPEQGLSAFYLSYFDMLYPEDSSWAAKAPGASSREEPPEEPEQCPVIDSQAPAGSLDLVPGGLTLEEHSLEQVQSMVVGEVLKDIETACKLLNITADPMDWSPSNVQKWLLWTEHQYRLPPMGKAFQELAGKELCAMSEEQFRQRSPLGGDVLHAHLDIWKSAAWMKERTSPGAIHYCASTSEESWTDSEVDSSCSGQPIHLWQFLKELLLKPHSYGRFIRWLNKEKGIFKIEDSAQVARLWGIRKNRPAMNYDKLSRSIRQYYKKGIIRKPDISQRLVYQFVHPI
Summary of the method: as §1

ETV7 = biological target: T5, ETV7 (Homo sapiens, UniProt Q9Y603 1-341)
T5 sequence: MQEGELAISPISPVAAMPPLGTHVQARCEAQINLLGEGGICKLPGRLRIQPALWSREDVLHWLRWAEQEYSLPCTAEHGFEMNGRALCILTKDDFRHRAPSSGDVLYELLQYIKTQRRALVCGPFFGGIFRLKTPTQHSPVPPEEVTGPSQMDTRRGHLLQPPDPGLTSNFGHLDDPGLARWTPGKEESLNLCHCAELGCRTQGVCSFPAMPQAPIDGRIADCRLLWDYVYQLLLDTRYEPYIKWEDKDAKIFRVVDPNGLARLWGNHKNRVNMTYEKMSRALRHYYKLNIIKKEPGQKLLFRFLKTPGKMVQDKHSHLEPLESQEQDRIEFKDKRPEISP
Summary of the method: as §1

ELF5 = biological target: T6, ELF5 (Homo sapiens, UniProt Q9UKW6-2 1-255)
T6 sequence: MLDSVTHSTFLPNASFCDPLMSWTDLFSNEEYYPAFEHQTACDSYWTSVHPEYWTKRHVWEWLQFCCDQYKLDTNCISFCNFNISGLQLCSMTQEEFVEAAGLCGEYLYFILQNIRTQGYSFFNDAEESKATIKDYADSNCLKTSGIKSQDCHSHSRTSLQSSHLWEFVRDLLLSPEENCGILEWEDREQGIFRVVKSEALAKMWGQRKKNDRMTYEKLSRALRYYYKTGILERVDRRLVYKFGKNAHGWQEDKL
Summary of the method: as §1

ETV3 = biological target: T7, ETV3 (Homo sapiens, UniProt P41162-2 1-143)
T7 sequence: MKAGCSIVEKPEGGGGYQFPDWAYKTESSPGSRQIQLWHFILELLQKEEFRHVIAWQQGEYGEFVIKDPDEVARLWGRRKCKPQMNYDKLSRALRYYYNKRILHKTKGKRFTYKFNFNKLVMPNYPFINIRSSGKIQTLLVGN
Summary of the method: as §1

ETV6 = ETV6 (Homo sapiens, UniProt P41212 1-452)
Summary of the method: as §1

Sequence of ETV6 (P41212 whole entry): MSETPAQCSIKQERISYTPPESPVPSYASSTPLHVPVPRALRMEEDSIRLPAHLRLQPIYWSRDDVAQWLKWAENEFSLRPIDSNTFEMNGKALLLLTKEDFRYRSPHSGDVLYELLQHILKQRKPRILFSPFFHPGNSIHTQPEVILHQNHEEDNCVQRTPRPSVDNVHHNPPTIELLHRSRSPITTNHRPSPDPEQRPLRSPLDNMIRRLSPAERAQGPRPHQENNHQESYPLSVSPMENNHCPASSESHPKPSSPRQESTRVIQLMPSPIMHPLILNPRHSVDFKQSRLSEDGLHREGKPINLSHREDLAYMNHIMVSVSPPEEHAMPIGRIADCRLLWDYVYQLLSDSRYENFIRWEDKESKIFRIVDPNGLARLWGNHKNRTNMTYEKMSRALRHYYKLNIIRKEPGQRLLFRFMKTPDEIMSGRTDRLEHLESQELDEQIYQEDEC

Sequence	binding signal (ERF)	binding signal (ETV3L)	binding signal (ETS2)	binding signal (SPDEF)	binding signal (ETV7)	binding signal (ELF5)	binding signal (ETV3)	binding signal (ETV6)
GTGGCT	1.18 fold enrichment (6-mer frequency, TF over GST control)	1.07 fold enrichment (6-mer frequency, TF over GST control)	1.14 fold enrichment (6-mer frequency, TF over GST control)	1.03 fold enrichment (6-mer frequency, TF over GST control)	1.1 fold enrichment (6-mer frequency, TF over GST control)	1.03 fold enrichment (6-mer frequency, TF over GST control)	1.12 fold enrichment (6-mer frequency, TF over GST control)	1.07 fold enrichment (6-mer frequency, TF over GST control)
CTATCC	1.38 fold enrichment (6-mer frequency, TF over GST control)	1.4 fold enrichment (6-mer frequency, TF over GST control)	1.35 fold enrichment (6-mer frequency, TF over GST control)	1.63 fold enrichment (6-mer frequency, TF over GST control)	1.46 fold enrichment (6-mer frequency, TF over GST control)	1.45 fold enrichment (6-mer frequency, TF over GST control)	1.27 fold enrichment (6-mer frequency, TF over GST control)	1.32 fold enrichment (6-mer frequency, TF over GST control)
GCACCC	1.21 fold enrichment (6-mer frequency, TF over GST control)	1.23 fold enrichment (6-mer frequency, TF over GST control)	1.16 fold enrichment (6-mer frequency, TF over GST control)	1.17 fold enrichment (6-mer frequency, TF over GST control)	1.12 fold enrichment (6-mer frequency, TF over GST control)	1.17 fold enrichment (6-mer frequency, TF over GST control)	1.24 fold enrichment (6-mer frequency, TF over GST control)	1.09 fold enrichment (6-mer frequency, TF over GST control)
CCGACG	1.32 fold enrichment (6-mer frequency, TF over GST control)	1.23 fold enrichment (6-mer frequency, TF over GST control)	1.33 fold enrichment (6-mer frequency, TF over GST control)	1.19 fold enrichment (6-mer frequency, TF over GST control)	1.34 fold enrichment (6-mer frequency, TF over GST control)	1.28 fold enrichment (6-mer frequency, TF over GST control)	1.16 fold enrichment (6-mer frequency, TF over GST control)	1.31 fold enrichment (6-mer frequency, TF over GST control)
TGCATC	1.4 fold enrichment (6-mer frequency, TF over GST control)	1.34 fold enrichment (6-mer frequency, TF over GST control)	1.39 fold enrichment (6-mer frequency, TF over GST control)	1.88 fold enrichment (6-mer frequency, TF over GST control)	1.37 fold enrichment (6-mer frequency, TF over GST control)	1.35 fold enrichment (6-mer frequency, TF over GST control)	1.29 fold enrichment (6-mer frequency, TF over GST control)	1.33 fold enrichment (6-mer frequency, TF over GST control)
TTAGTA	1.17 fold enrichment (6-mer frequency, TF over GST control)	1.07 fold enrichment (6-mer frequency, TF over GST control)	1.09 fold enrichment (6-mer frequency, TF over GST control)	1.12 fold enrichment (6-mer frequency, TF over GST control)	1.14 fold enrichment (6-mer frequency, TF over GST control)	1.07 fold enrichment (6-mer frequency, TF over GST control)	1.27 fold enrichment (6-mer frequency, TF over GST control)	1.12 fold enrichment (6-mer frequency, TF over GST control)
CTCATC	1.44 fold enrichment (6-mer frequency, TF over GST control)	1.5 fold enrichment (6-mer frequency, TF over GST control)	1.32 fold enrichment (6-mer frequency, TF over GST control)	1.39 fold enrichment (6-mer frequency, TF over GST control)	1.23 fold enrichment (6-mer frequency, TF over GST control)	1.44 fold enrichment (6-mer frequency, TF over GST control)	1.48 fold enrichment (6-mer frequency, TF over GST control)	1.37 fold enrichment (6-mer frequency, TF over GST control)
CCACGA	1.04 fold enrichment (6-mer frequency, TF over GST control)	1.09 fold enrichment (6-mer frequency, TF over GST control)	1.08 fold enrichment (6-mer frequency, TF over GST control)	1.03 fold enrichment (6-mer frequency, TF over GST control)	1.17 fold enrichment (6-mer frequency, TF over GST control)	1.01 fold enrichment (6-mer frequency, TF over GST control)	1.02 fold enrichment (6-mer frequency, TF over GST control)	1.01 fold enrichment (6-mer frequency, TF over GST control)
ATCATA	1.12 fold enrichment (6-mer frequency, TF over GST control)	1.12 fold enrichment (6-mer frequency, TF over GST control)	1.03 fold enrichment (6-mer frequency, TF over GST control)	1.03 fold enrichment (6-mer frequency, TF over GST control)	1.1 fold enrichment (6-mer frequency, TF over GST control)	1.11 fold enrichment (6-mer frequency, TF over GST control)	1.09 fold enrichment (6-mer frequency, TF over GST control)	1.1 fold enrichment (6-mer frequency, TF over GST control)
TGTCTC	1.2 fold enrichment (6-mer frequency, TF over GST control)	1.3 fold enrichment (6-mer frequency, TF over GST control)	1.26 fold enrichment (6-mer frequency, TF over GST control)	1.33 fold enrichment (6-mer frequency, TF over GST control)	1.16 fold enrichment (6-mer frequency, TF over GST control)	1.26 fold enrichment (6-mer frequency, TF over GST control)	1.21 fold enrichment (6-mer frequency, TF over GST control)	1.22 fold enrichment (6-mer frequency, TF over GST control)
TTGCGG	1.25 fold enrichment (6-mer frequency, TF over GST control)	1.3 fold enrichment (6-mer frequency, TF over GST control)	1.21 fold enrichment (6-mer frequency, TF over GST control)	1.24 fold enrichment (6-mer frequency, TF over GST control)	1.29 fold enrichment (6-mer frequency, TF over GST control)	1.24 fold enrichment (6-mer frequency, TF over GST control)	1.34 fold enrichment (6-mer frequency, TF over GST control)	1.41 fold enrichment (6-mer frequency, TF over GST control)
AATGAA	1.29 fold enrichment (6-mer frequency, TF over GST control)	1.19 fold enrichment (6-mer frequency, TF over GST control)	1.15 fold enrichment (6-mer frequency, TF over GST control)	1.04 fold enrichment (6-mer frequency, TF over GST control)	1.18 fold enrichment (6-mer frequency, TF over GST control)	1.22 fold enrichment (6-mer frequency, TF over GST control)	1.17 fold enrichment (6-mer frequency, TF over GST control)	1.23 fold enrichment (6-mer frequency, TF over GST control)
ACAAGC	1.15 fold enrichment (6-mer frequency, TF over GST control)	1.11 fold enrichment (6-mer frequency, TF over GST control)	1.18 fold enrichment (6-mer frequency, TF over GST control)	1 fold enrichment (6-mer frequency, TF over GST control)	1.01 fold enrichment (6-mer frequency, TF over GST control)	1.02 fold enrichment (6-mer frequency, TF over GST control)	1.13 fold enrichment (6-mer frequency, TF over GST control)	1.09 fold enrichment (6-mer frequency, TF over GST control)
AAATGG	1.49 fold enrichment (6-mer frequency, TF over GST control)	1.54 fold enrichment (6-mer frequency, TF over GST control)	1.54 fold enrichment (6-mer frequency, TF over GST control)	1.41 fold enrichment (6-mer frequency, TF over GST control)	1.38 fold enrichment (6-mer frequency, TF over GST control)	1.52 fold enrichment (6-mer frequency, TF over GST control)	1.5 fold enrichment (6-mer frequency, TF over GST control)	1.47 fold enrichment (6-mer frequency, TF over GST control)
